About 83,000 compounds went through this panel and 20% of them were active in at least one assay; those are over-represented in the sample as a whole.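 Plates (96-well) were seeded with cells, treated with compound at one concentration, and incubated for 48 hours before percent growth was determined.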 Unmarked numbers belong to inactive results. Active and inactive are the calls of the source. How the source made its calls: active means growth percent below 10; inactive means the rest.
Key:
Experiment in all cases: NCI-60 one-dose screen, 48 h (100 = growth as untreated, 0 = no growth, -100 = all killed)
Conditions in all cases: 10 µM unless noted
NCI-H23 lung = tested on: NCI-H23 lung
NCI-H226 lung = tested on: NCI-H226 lung
NCI-H322M lung = tested on: NCI-H322M lung
HOP-62 NSCLC = tested on: HOP-62 NSCLC
NCI-H460 lung = tested on: NCI-H460 lung
HOP-92 NSCLC = tested on: HOP-92 NSCLC
NCI-H522 lung = tested on: NCI-H522 lung
A549/ATCC NSCLC = tested on: A549/ATCC NSCLC
786-0 renal = tested on: 786-0 renal
COLO 205 colon = tested on: COLO 205 colon

Row | Compound | growth (NCI-H23 lung) | growth (NCI-H226 lung) | growth (NCI-H322M lung) | growth (HOP-62 NSCLC) | growth (NCI-H460 lung) | growth (HOP-92 NSCLC) | growth (NCI-H522 lung) | growth (A549/ATCC NSCLC) | growth (786-0 renal) | growth (COLO 205 colon)
1 | COC(CC(F)F)c1cn(S(=O)(=O)c2ccc(C)cc2)c2ccccc12 (centres undefined) | 52% | 75.9% | 27.8% | 34.1% | 11.6% | 40.8% | 42.7% | 33.9% | 35.3% | 3.62% (active)
2 | N#Cc1nc(-c2ccc(Cl)cc2)oc1S(=O)(=O)N1CCN(c2ccc(F)cc2)CC1 | 88.6% | 94.9% | 94% | 96.4% | 104% | 99.3% | 65.9% | 98.6% | 99.5% | 102%
3 | CCOC(=O)C(=O)C(C(=O)OCC)c1ccccc1 (centres undefined) | 107% | 107% | 110% | 107% | 110% | 107% | 101% | 122% | 93.3% | 118%
4 | COC1=CC(c2ccc[nH]2)=N/C1=C\c1[nH]c(C)c(CC(=O)OCc2ccccc2)c1CCC(=O)OCc1ccccc1 | -12.6% (active) | -12.8% (active) | 34.7% | -22.2% (active) | 12.2% | -26.1% (active) | -48.5% (active) | 5.29% (active) | -56.2% (active) | -45.6% (active)
5 | O=C(O)CCCN1C(=O)/C(=C/c2cn(-c3ccccc3)nc2-c2ccc([N+](=O)[O-])cc2)SC1=S | 74.6% | 64.8% | 44.1% | 49.6% | 25.7% | 111% | 83.7% | 40.5% | 64.5% | 103%
6 | CCOC(=O)c1cc(C(=O)c2cc(OC)c(OC)c(OC)c2)n2ncccc12 | 38% | 29.6% | 48.1% | 32.2% | 10.3% | 73.6% | 34.8% | 24.1% | 26.5% | -24.7% (active)
7 | COc1cc(/C=C/C(=O)c2ccc(F)cc2)ccc1OCCCCOc1ccc(/C=C/C(=O)c2c(C)nc3ccccc3c2C)cc1OC | 74.9% | 69.4% | 103% | 90.2% | 104% | 84.5% | 59.1% | 76.9% | 86.7% | 119%
8 | O=C1/C=C/[C@@H](O)[C@@H]2C[C@@H](O)C[C@H]2/C=C/CCC[C@H](CCc2ccccc2)O1 | 13.3% | -28.6% (active) | 35.9% | 30.1% | 15.5% | -16.5% (active) | 7.89% (active) | 16.6% | -54.7% (active) | -72.5% (active)
9 | CCNCCNc1cc(C2CCCCC2)c(C#N)c2nc3ccccc3n12 | 44.7% | 15.3% | -3.13% (active) | 16.1% | -23.4% (active) | -24.5% (active) | -9.52% (active) | 3.05% (active) | 4.62% (active) | -52.8% (active)
10 | Cc1csc(Nc2nc(-c3ccccn3)nc(C(Cl)(Cl)Cl)n2)n1 | 84.9% | 101% | 80.5% | 101% | 84% | 94.1% | 86.7% | 79.4% | 94.8% | 92%
11 | COc1cc(-c2nccc3[nH]c(-c4ccc5cc[nH]c5c4)nc23)cc(OC)c1OC | 26.1% | 19.3% | 45% | -19.6% (active) | 2.58% (active) | – | -59.5% (active) | -28.5% (active) | -56% (active) | -71.5% (active)
12 | N=C(N)c1ccc(-c2ccc(-c3ccccc3)o2)cc1 | 3.73% (active) | -26.4% (active) | -37.8% (active) | -50.7% (active) | -73.1% (active) | -59.5% (active) | -82.6% (active) | -30.1% (active) | -86% (active) | -87.7% (active)

Source: PubChem BioAssay (NCI)
